# Source: PubChem BioAssay (NCATS)
# “And” between values parts separate entries of the source, which are not always exact repeats. Identical values can stand only once. Records with an inconclusive call do not appear. The source made the active and inactive calls. Calls follow the shape of the full dose curve.
# Molecular target: Cytochrome P450 1A2 (Homo sapiens) (UniProt P05177)
# Experiment: p450-cyp1a2 (AID 410);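 as to activity change, negative = inhibition: -100% = full effect of reference inhibitor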
# Conditions: recombinant CYP1A2, luciferin-ME demethylation, luminescence; series mostly up to 57 µM; activity change, negative = inhibition: at the top concentration
# Method: The P450 gene superfamily is involved in metabolism and the clearance of xenobiotics. This assay used human CYP1A2 to measure the demethylation of luciferin 6' methyl ether (Luciferin-ME; Promega-Glo) to luciferin. The luciferin is then measured by luminescence after the addition of a luciferase detection regeant. Luciferin-ME concentration in the assay was equal to its Km for CYP1A2.
# NCGC Assay Protocol Summary:
# Two uL of enzyme and substrate mix (final concentrations: 20nM CYP1A2, 100uM Luciferin-ME, 100mM KPO4) were dispensed into a white, solid bottom 1536-well microtiter plate. 23nL of compound was transferred by a pin tool. The plate was incubated at room temperature for 10 min. Two uL of an NADPH regeneration solution (Promega supplied reagent) was dispensed and the reaction was allowed to continue for 60 min at room temperature. Then the reaction was stopped by reconstituted detection reagent. After another 20 min of incubation the plate was read on the ViewLux (Perkin Elmer) at 60 sec exposure and 2x2 binning. This protocol was carried out with Promega-Glo reagents and further information can be found at http://www.promega.com/tbs/tb325/tb325.pdf. Data were normalized to the to AC100 inhibition (57 uM furafylline).
# Potency is read from the fitted curve at half-maximal effect.
# Cytochrome P450 1A2 (Homo sapiens), sequence (P05177 whole entry, looked up): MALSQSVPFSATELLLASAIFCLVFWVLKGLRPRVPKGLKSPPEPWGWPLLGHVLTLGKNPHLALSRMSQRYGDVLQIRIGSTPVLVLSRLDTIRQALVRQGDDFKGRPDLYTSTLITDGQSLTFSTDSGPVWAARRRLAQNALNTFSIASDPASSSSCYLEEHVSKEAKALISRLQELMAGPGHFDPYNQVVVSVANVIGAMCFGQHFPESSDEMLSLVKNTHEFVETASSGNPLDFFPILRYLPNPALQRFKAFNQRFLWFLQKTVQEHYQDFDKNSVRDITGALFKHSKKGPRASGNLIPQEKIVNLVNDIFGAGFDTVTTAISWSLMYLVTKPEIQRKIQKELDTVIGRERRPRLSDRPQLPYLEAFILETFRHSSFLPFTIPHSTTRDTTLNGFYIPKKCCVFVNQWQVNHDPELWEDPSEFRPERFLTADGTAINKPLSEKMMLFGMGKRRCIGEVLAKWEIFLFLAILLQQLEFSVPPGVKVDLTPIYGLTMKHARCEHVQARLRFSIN
Structure (SMILES),"activity change, negative = inhibition",Potency
CCCCCC[C@H]1C(=O)O[C@@H](C)[C@H](NC(=O)c2cccc(NC=O)c2O)C(=O)O[C@@H](C)[C@@H]1OC(=O)CC(C)C,2.9% (inactive),–
COc1ccc2c(c1O)-c1c(OC)c(OC)cc3c1[C@@H](C2)N(C)CC3,–,15.8 µM (active)
C[C@H]1CCCC=CC2C[C@H](O)C[C@@H]2[C@H](O)/C=C\C(=O)O1 (stereo not given in full),–,15.8 µM (active)
O=c1cccc2n1C[C@@H]1C[C@H]2CN2CCCC[C@H]12,–,1.26 µM (active)
C[C@@H](CO)NC(=O)[C@H]1C=C2c3cccc4[nH]cc(c34)C[C@H]2N(C)C1,–,31.6 µM (active)
C=CCN1C[C@@H](C)N([C@H](c2ccc(C(=O)N(CC)CC)cc2)c2cccc(OC)c2)C[C@H]1C,-7.6% (inactive),–
CC[C@H](CO)NC(=O)[C@@H]1C=C2c3cccc4c3c(cn4C)C[C@@H]2N(C)C1,-14.7% (inactive),–
C[C@@H]1O[C@@H](O[C@H]2C[C@@H](O)[C@]3(CO)[C@@H]4[C@@H](O)C[C@]5(C)[C@H]([C@@H]6COC(=O)C6)CC[C@@]5(O)[C@H]4CC[C@@]3(O)C2)[C@H](O)[C@H](O)[C@@H]1O,-2.2% (inactive),–
CC1(C)[C@@H]2CC[C@]1(C)CN(CCC[N+](C)(C)C)C2,-6.8% [at 2.29 µM] (inactive),–
NC(N)=Nc1ccc2[nH]c3c(c2c1)C[C@]1(O)[C@@H]2Cc4ccc(O)c5c4[C@]1(CCN2CC1CC1)[C@H]3O5,9.9% (inactive),–
C[N+]1(C)[C@@H]2CC(OC(=O)[C@@H](CO)c3ccccc3)C[C@@H]1[C@H]1O[C@H]12 (stereo not given in full),-22.8% [at 11.4 µM] (inactive),–
COc1ccc2[nH]c3c(c2c1)CCN=C3C,–,1.58 µM (active)
C/C=C(\C)C(=O)O[C@@H]1C(C)=C2[C@H]([C@@H]1OC(=O)CCCCCCC)[C@@](C)(OC(C)=O)C[C@@H](OC(=O)CCC)[C@@]1(O)[C@H]2OC(=O)[C@]1(C)O,–,39.8 µM (active)
C[C@H](N[C@@H](C)CCc1ccccc1)[C@H](O)c1ccc(O)cc1,–,7.94 µM (active)
COC[C@@H]1OC(=O)c2coc3c2[C@]1(C)C1=C(C3=O)[C@H]2CCC(=O)[C@]2(C)C[C@@H]1OC(C)=O,-13.3% (inactive),–
CCCCCC[C@H]1C(=O)O[C@H](C)[C@H](NC(=O)c2cccc(NC=O)c2O)C(=O)O[C@@H](C)[C@H]1OC(=O)CC(C)C,-17.2% [at 25.6 µM] (inactive),–
CCCc1cc2c(n1CCO)C(C)C1CN(C(=O)c3ccccc3)C(C)(C(=O)OC)C21 (stereo not given),-19.8% (inactive),–
CO[C@@H](C)[C@](O)(C(=O)OC1=CCN2CC[C@H](O)[C@H]12)C(C)C,30% (inactive),–
C=C(CC1(C(C)NP(=O)(c2ccccc2)c2ccccc2)CC1)c1ccccc1 (stereo not given),–,15.8 µM (active)
CCCC[C@@H]1C[C@H]1C(NP(=O)(c1ccccc1)c1ccccc1)c1ccc(Cl)cc1 (stereo not given in full),-7.3% (inactive),–

Structure (SMILES),"activity change, negative = inhibition",Potency
CC(C)[C@]1(NC(=O)[C@H]2C=C3c4cccc5[nH]cc(c45)C[C@H]3N(C)C2)O[C@@]2(O)[C@H]3CCCN3C(=O)[C@H](Cc3ccccc3)N2C1=O,–,31.6 µM (active)
CCN(CC)c1ncnc2c1ncn2[C@@H]1O[C@@H](COP(=O)(O)OP(=O)(O)C(Br)(Br)P(=O)(O)O)[C@H](O)[C@H]1O,–,39.8 µM (active)
O=P(c1ccccc1)(c1ccccc1)N1CC2(CC2)CC(O)(c2ccccc2)C1 (stereo not given),-19.7% (inactive),–
COC(=O)[C@@]1(Cc2ccc(F)cc2)[C@H]2c3cc(C(=O)N(C)C)[nH]c3C[C@H]2CN1C(=O)c1ccccc1,–,20 µM (active)
N[C@]1(C(=O)O)CC[C@@H](C(=O)O)C1,-1.1% (inactive),–
COC(=O)C1(C)C=C2C(=C(C)C(=O)C2C)CN1 (stereo not given),–,31.6 µM (active)
CC[C@H]1CN2CC[C@@H]1C[C@@H]2[C@H](O)c1ccnc2ccccc12,1.3% (inactive),–
COc1cc2c(cc1OC)[C@]13CCN4CC5=CCO[C@@H]6CC(=O)N2[C@@H]1[C@H]6[C@@H]5C[C@H]43,-6.1% (inactive),–
CCN1C[C@@]2(COC(=O)c3ccccc3N3C(=O)C[C@H](C)C3=O)CC[C@H](OC)[C@@]34[C@@H]5CC6[C@@H](OC)C[C@@](O)([C@H]5[C@H]6OC)C(O)([C@@H]13)[C@@H](OC)[C@H]24,-17.3% (inactive),–
C[C@@H]1CCC/C=C\[C@H]2C[C@H](O)C[C@@H]2[C@H](O)/C=C\C(=O)O1,-19.1% (inactive),–
CN[C@H]1[C@H]2[C@H]3CCN2C[C@@H]1O3,-14.1% (inactive),–
C[C@H]1C(=O)O[C@H]2CCN3CC=C(COC(=O)[C@](C)(O)[C@@]1(C)O)[C@H]23,6.3% (inactive),–
C[C@H]1CC[C@]2(NC1)O[C@@H]1C[C@@H]3[C@@H]4CC=C5C[C@H](O)CC[C@@]5(C)[C@H]4CC[C@@]3(C)[C@H]1[C@@H]2C,-1.8% (inactive),–
CC[C@@H]1CN2CC[C@@H]1C[C@H]2[C@@H](O)c1ccnc2ccc(OC)cc12,-8.2% (inactive),–
c1cc2cc(c1)C[n+]1ccc(c3ccccc31)NCc1ccc(cc1)CNc1cc[n+](c3ccccc13)C2,-11.6% (inactive),–
C[C@H](N)c1cccc(Cl)c1Cl,–,1.26 µM (active)
CN1CCc2cc3c(cc2[C@@H]1[C@H]1OC(=O)c2c1ccc1c2OCO1)OCO3,–,15.8 µM (active) and 12.6 µM (active)
O=C(O)[C@H]1C[C@@H]1[C@H](NP(=O)(c1ccccc1)c1ccccc1)c1ccccc1,-1.7% (inactive),–
c1cc2c(cc1[C@H]1OC[C@H]3[C@@H]1CO[C@H]3c1ccc3c(c1)OCO3)OCO2,–,2 µM (active)
C[C@@]12CC[C@H]3[C@@H](CCC4=CC(=O)CC[C@]43C)[C@H]1CCC2=O,-2.8% (inactive),–
